Results on 59 compounds are retold here after PubChem BioAssay AID2717 (Broad Institute, 2010).

Screen size: about 300,000 compounds; about 3,200 (1.1%) were called active. Shown is part of a subset that was picked to be rich in actives. A number with no mark means an inactive call. No stated cut-off is given here; in the data, active means inhibition above about 75%; inconclusive means no clear call, values can overlap the other calls; inactive means below that; tested in HMLE shEcad cells.

This assay is described as follows: growth suppression of cancer stem-like cells – cell-based, luminescence, primary screen (AID 2717). As to conditions: cancer stem cell-like cells viability, at 7.5 µM, hits give high values.
Turning to `Nc1nonc1-n1nnc(C(=O)N/N=C/c2ccccc2O)c1CN1CCCC1`, the inhibition (usually the relative decrease from the control value, in per cent) was 62%. The figure for `CCN1/C(=C\c2ccc3ccccc3[n+]2CC)Sc2cc(C)ccc21` is 89.1% (active); for `CCn1nccc1C(=O)Nc1ccc(Cl)c(Cl)c1` it is 6.24%; for `C=CC[C@@H](CC(=O)N[C@@H](CO)Cc1ccccc1)C(=O)N[C@H](COC(=O)[C@H](CC=C)CC(=O)OC(C)(C)C)Cc1ccccc1` it is -16.7%.

`COc1cccc(NC(=O)CN2CCN(c3nc(-c4cccc(OC)c4)cs3)CC2)c1`: the inhibition was 2.49%. The result for `Cc1ccc(NC(=O)C(C)Sc2nnc(C3CC3)n2C2CC2)cc1S(=O)(=O)N1CCOCC1` (centres undefined) reads -10.2%; that for `Cc1cccc(NC(=O)c2ccc(S(=O)(=O)N(C)c3ccccc3)cc2)n1`, -22%; that for `CCN(CC)CCCNC(=O)c1cc2c(=O)[nH]c3ccc(C)cc3c2s1`, -3.35%.

With `Cc1ccc(-c2csc(NC3OC(=O)c4ccccc43)n2)cc1` (centres undefined), the inhibition was -24.8%. The result for `CC(C)(C)OC(=O)NCCCCCNC(=O)c1[nH]cnc1C(=O)Nc1nccs1` reads 0.813%; that for `COc1ccc(CNC(=O)COC(=O)c2sccc2C)cc1OC`, 0.384%; that for `COc1cc(SC#N)ccc1N=Cc1c(C)[nH]n(-c2ccc(C)cc2)c1=O`, 84.4% (active). `CN(C)CCNC(=O)c1[nH]nc2c1CCc1ccccc1-2`: the inhibition was -15.5%. Consider `O=C(OCC(=O)N1CCN(c2ccccc2)CC1)c1ccc([N+](=O)[O-])s1`, for which the inhibition is 0.421%. With `O=Cc1cn(Cc2ccccc2)nc1-c1cccnc1`, the inhibition was -1.18%.

With `Cc1ccc2[nH]c(=O)c(CC(=O)O)c(-c3ccccc3)c2c1`, the inhibition was -9.95%. The figure for `COc1ccc(C(=O)OCC(=O)c2cc(C)n(CC3CCCO3)c2C)cc1[N+](=O)[O-]` (centres undefined) is 37.8%; for `CCN(C(=O)CSc1nnnn1-c1ccc(OC)cc1)C1CCS(=O)(=O)C1` (centres undefined) it is -11.6%; for `COC(=O)/C=C\C(=O)Nc1cccc([N+](=O)[O-])c1` it is 88.5% (active).

Turning to `CCN1CCN(C(c2cccnc2)c2cc(Cl)c3cccnc3c2O)CC1` (centres undefined), the inhibition is 77.7% (active). The figure for `CC(C)COc1ccc(C(=O)NNC(=O)CCC(=O)c2cccs2)cc1` is -16.7%.

In the case of `COC(=O)c1sc(-c2ccc(C(C)(C)C)cc2)cc1NC(=O)/C=C/C(=O)O`, the inhibition is 119% (active). The figure for `C=CCC[C@@H](Cc1ccc(F)cc1)C(=O)O[C@H](CNC(=O)[C@H](CC=C)CC(=O)N(CCO)Cc1ccccc1)c1ccccc1` is 41.9%; for `O=C1CC2(CCCC2)C(=O)N1CN1CCN(S(=O)(=O)c2ccc(F)cc2F)CC1` it is -4.63%. The figure for `CC(C)(C)OC(=O)C[C@@H]1C/C=C\C[C@@H](CC(=O)N[C@H](CO)Cc2ccccc2)C(=O)NCCOC1=O` is -6.88%. As for `COc1ccc(C#Cc2c(-c3ccc(OC)cc3)oc3ccc(-c4ccc5c(c4)OCO5)cc23)cc1`, the inhibition is -6.59%.

Regarding `CN(C(=O)CSc1cccc[n+]1[O-])C1CCCCC1`, the inhibition is -18.5%. As to `C[C@H](CO)N1C[C@H](C)[C@@H](CN(C)S(=O)(=O)c2ccc(F)cc2)Oc2c(NC(=O)Nc3ccccc3)cccc2C1=O`, the inhibition is -11.6%. Take `CCC(CO)Oc1cc(NC(=O)c2cccc3ccccc23)c2ncn(C(C)C)c2c1` (centres undefined): the inhibition is 4.9%. With `Cc1ccc(NC(=O)C2CCC(C(C)(C)C)CC2)cc1S(=O)(=O)N1CCOCC1` (centres undefined), the inhibition was 45.1%. The result for `CCOC(=O)C1CCN(C(=O)CN2C(=O)NC(C)(c3ccc4cc(OC)ccc4c3)C2=O)CC1` (centres undefined) reads -9.85%; that for `CCN1C(=O)/C(=C\N2CCN(c3cccc(Cl)c3)CC2)SC1=S`, 100% (active).

As to `CC[C@H]1CN2CCc3cc(OC)c(OC)cc3[C@@H]2C[C@@H]1C[C@H]1NCCc2cc(OC)c(OC)cc21`, the inhibition is 76.3% (active).

Consider `O=C(Cc1cccc2ccccc12)NNC(=O)Nc1ccc(Cl)cc1`, for which the inhibition was 8.44%.

`CC1(C)Cc2ccccc2-c2[nH]c(=S)[nH]c(=O)c21`: the inhibition was 0.325%.

As for `O=C(COC(=O)c1ccc(F)c(S(=O)(=O)N2CCOCC2)c1)NCc1ccc2c(c1)OCO2`, the inhibition was 8.38%. `Cc1ccc(C)c(S(=O)(=O)N2CCN(C(=O)Nc3ccccc3)CC2)c1`: the inhibition was -18.4%. Consider `O=S(=O)([N-]c1nc2ccccc2nc1-[n+]1ccc(Cc2ccccc2)cc1)c1ccc(Br)s1`, for which the inhibition is 98.5% (active). The result for `C[C@H](NS(=O)(=O)c1ccc(Cl)cc1)C(=O)OCC(=O)N1CCOCC1` reads 17.5%; that for `CC1(C)C2CC[C@]3(C)C(CC=C4[C@@H]5C[C@@](C)(CO)CC[C@]5(C(=O)O)CC[C@]43C)[C@@]2(C)CC[C@@H]1O` (some centres undefined), -8.25%. The result for `Cn1nc(C(F)(F)F)c(C(=O)Nc2cccc(C(F)(F)F)c2)c1SCc1ccc(Cl)cc1` reads 105% (active); that for `O=S(=O)(Nc1ncnc2sccc12)c1cccc(F)c1`, -7.13%; that for `O=C1N[C@H](Cc2c[nH]c3ccccc23)COC(=O)[C@H](Cc2ccc(F)cc2)C/C=C\C[C@H]1CC(=O)N(CCO)Cc1ccccc1`, 36.2%. Regarding `COc1cc(OC)cc(-c2c(C#Cc3ccsc3)c3cc(-c4ccc(OC)cc4F)ccc3n2C)c1`, the inhibition is 0.462%.

For `COc1ccc(Oc2c(Cl)cnn(-c3ccccc3)c2=O)cc1`, the inhibition was 22%. The figure for `COc1ccc(S(=O)(=O)N2CCCCCC2)cc1NC(=O)Cc1ccc(OC)c(OC)c1` is -7.41%. The figure for `CN1CCN(CCCNC(=O)c2ccc(/C=C3\Oc4ccccc4N(Cc4ccc(Cl)cc4)C3=O)cc2)CC1` is 103% (active). The result for `Cc1ccc(C(=O)/C=C/Nc2ccc(S(=O)(=O)Nc3onc(C)c3C)cc2)cc1` reads 6.82%. `CCOc1ccc2nc(NC(=O)c3cc([N+](=O)[O-])ccc3N3CCOCC3)sc2c1`: the inhibition was 36.3%. The result for `COc1cc([N+](=O)[O-])ccc1NC(=O)COC(=O)CCOc1ccc(C)cc1` reads 18.1%; that for `CC[C@]1(O)C[C@@H]2CN(CCc3c([nH]c4ccccc34)[C@@](C(=O)OC)(c3cc4c(cc3OC)N(C)[C@H]3[C@@](O)(C(=O)OC)[C@H](OC(C)=O)[C@]5(CC)C=CCN6CC[C@]43[C@@H]65)C2)C1`, 80.5% (active); that for `O=C(COC(=O)CN1C(=O)C2CCCCC2C1=O)Nc1ccc(F)c(F)c1F` (centres undefined), -26.6%. Take `Cc1cccc(OCC(=O)OCC(=O)Nc2ccc(Cl)cn2)c1`: the inhibition is 0.766%. The figure for `COc1cccc(NC(=O)COc2cccnc2[N+](=O)[O-])c1` is -14.1%; for `CCOC(=O)c1c(NC(=O)c2ccc(S(=O)(=O)N(C)CC3CCCO3)cc2)sc2c1CC(C)(C)NC2(C)C` (centres undefined) it is 62.9%. In the case of `COc1ccc(-c2cc(C(F)(F)F)nc(NCc3cccnc3)n2)cc1`, the inhibition was 32.4%.

As for `O=C(Cc1nc2ccccc2[nH]c1=O)c1ccc(Cl)cc1`, the inhibition is -22.9%. For `Cc1cc(C(=O)OCC(=O)N2C(C)CCCC2C)c2ccccc2n1` (centres undefined), the inhibition was -3.37%.

For `COc1ccc(S(=O)(=O)N(C)C[C@H]2Oc3ccc(NS(=O)(=O)c4cccs4)cc3CC(=O)N([C@H](C)CO)C[C@H]2C)cc1`, the inhibition was -7.45%.
